Assay outcomes deposited in PubChem BioAssay by The Scripps Research Institute Molecular Screening Center.
Shown are actives, neighbours in structure and some others; about 4.8% of the full set was active somewhere.
SMARCA2 act: activators of SMARCA2 function; MG213 cells, MMTV-luciferase reporter, dexamethasone, overnight; activation, % at 9.1 µM; 370,000 tested, 1% active; AID 652017; in the data active = activation above about 7.8%
DAX1 inh-1: inhibitors of DAX1 repression of SF-1 activated StAR promoter | 370,000 tested, 1.1% active | inhibition, % at 6.8 µM | HEK293T StAR-luciferase reporter, SF-1/DAX-1 repression relief | AID 652010;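 active = inhibition above the mean over all tested compounds plus 3 SD, cut at about 3.6% in these data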;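 also: higher inhibition means more luminescence from relief of DAX-1 repression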
ssDAF12 agonist: S. stercoralis DAF-12 activation, primary screen; HEK293 ssDAF-12/GRIP1 lit1-tk-luc reporter, luminescence; % of 3 µM dafachronic acid response; activation, % at 6.8 µM; 370,000 tested, 1% active;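 active = activation above the mean over all tested compounds plus 3 SD, cut at about 0.9% in these data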
hcDAF-12 act: activates DAF-12 receptor from parasite H. contortus | 370,000 tested, 1.4% active | activation, % at 6.8 µM | HEK293 hcDAF-12 lit1-tk-luc reporter, luminescence; 0% DMSO, 100% Δ7-dafachronic acid;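 active = activation above the mean of all tested compounds plus 3 SD, cut at about 5.5% in these data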
DAX1 inh-2: inhibitors of human orphan nuclear receptor DAX1 (NR0B1); P51843; HEK293 Gal4-DAX1 luciferase reporter, luminescence; inhibition, % at 6.75 µM; 340,000 tested, 0.99% active; AID 504766;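 active = inhibition above the mean over all tested compounds plus 3 SD, cut at about 4.2% in these data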;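 also: inhibition shows as a rise in luminescence from relieved DAX1 repression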
Target sequence (P51843 207-470 limits assumed): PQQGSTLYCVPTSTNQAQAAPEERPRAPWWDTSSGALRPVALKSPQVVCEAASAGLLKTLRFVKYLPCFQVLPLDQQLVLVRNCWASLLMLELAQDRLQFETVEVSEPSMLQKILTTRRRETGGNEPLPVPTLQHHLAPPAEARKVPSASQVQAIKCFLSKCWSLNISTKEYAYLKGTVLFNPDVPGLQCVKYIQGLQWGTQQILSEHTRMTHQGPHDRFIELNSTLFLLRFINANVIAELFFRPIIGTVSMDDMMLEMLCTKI
hgDAF-12 ag: activates the H. glycines DAF-12 receptor ligand-binding domain; HEK293 GAL4-hgDAF12 UAS-luciferase reporter, agonist luminescence; normalized to butyrate control; activation, % at 6.8 µM; 370,000 tested, 1.8% active; AID 687014;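 active = activation above a cutoff set at the mean of all screened compounds plus 3 SD, cut at about 10% in these data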
LXR ag: counter-screen for hcDAF-12 agonists: agonists of human LXR-beta. shares compounds with hcDAF-12 act. HEK293 Gal4-LXR tk-luc reporter, luminescence, 24 h; normalized: DMSO 0%, positive control 100%. activation, % at 6.8 µM. 3,400 tested, under 10 active;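 active = mean percent activation of the reporter above a cutoff set as the average over tested compounds plus their standard deviation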
hcDAF12 conf: confirmation of H. contortus DAF-12 agonists; HEK293 hcDAF-12 lit1-tk-luc reporter, luminescence; % of Δ7-dafachronic acid response; activation, % at 6.8 µM; shares compounds with hcDAF-12 act; 3,400 tested, 61% active;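 active = mean activation across triplicate tests above the threshold derived from the earlier primary screen, cut at about 5.5% in these data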
hgDAF12 conf: hgDAF-12 agonism, confirmation assay | activation, % at 6.8 µM | AID 743050 | HEK293 GAL4-hgDAF12 luciferase reporter, agonist mode; percent of butyrate response | 3,300 tested, 80% active | shares compounds with hgDAF-12 ag;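 active = mean activation over triplicate wells above the hit cutoff derived from the earlier primary screen, cut at about 11% in these data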
LXRb DAF12 ctr: activates human LXR-beta, counter-screen for DAF-12 agonists. shares compounds with hgDAF-12 ag. HEK293 Gal4-LXR luciferase reporter, 24 h. activation, % at 6.8 µM. 3,300 tested, under 10 active. AID 743051;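 active = mean activation of the triplicate above a set limit carried over from the primary screen, none filed active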
Numbers stand for hits; - = inactive; . = no result given.

SMILES | SMARCA2 act | DAX1 inh-1 | ssDAF12 agonist | hcDAF-12 act | DAX1 inh-2 | hgDAF-12 ag | LXR ag | hcDAF12 conf | hgDAF12 conf | LXRb DAF12 ctr
O=C(Nc1ccncc1)Nc1cccc(Cl)c1Cl | - | - | - | - | - | - | . | . | . | .
COc1cccc(NC(=O)c2nc3ncccn3n2)c1 | - | - | - | - | - | - | . | . | . | .
COc1cccc2sc(Nc3nnc(-c4ccc(F)cc4)o3)nc12 | - | - | - | 7.8 | - | - | - | - | . | .
CCOc1ccc(Cc2nc(N)nc(N)n2)cc1 | - | - | - | - | - | - | . | . | . | .
Cn1c(/C(C#N)=C(\O)c2ccc(Cl)s2)nc2ccccc21 | - | - | - | 8.0 | - | - | - | 8.3 | . | .
CC1(C)C(=O)N(c2ccccc2)C(=O)c2ccccc21 | - | - | - | - | - | - | . | . | . | .
COc1cc(OC)c(OC)cc1/C=C1\SC(N2CCCCC2)=NC1=O | - | - | - | - | - | - | . | . | . | .
O=C(NCc1ccccc1C(F)(F)F)C1CCC(=O)N(CCCc2ccccc2)C1 (stereo not given) | - | - | - | - | - | - | . | . | . | .
Clc1ccc(-c2nc3c4ccccc4ccn3c2CC2CCCCC2)cc1 | - | - | 1.6 | 6.7 | . | - | - | 6.7 | . | .
C=CCn1c(SCC(=O)Nc2ccc(-c3nc4ccc(C)cc4s3)cc2)nnc1-c1ccccc1 | - | 4.5 | - | 7.2 | - | 18 | - | - | - | -
Cc1ccc(-c2nc(Nc3ccc(O)cc3)c3ccccc3n2)cc1 | - | - | - | - | - | - | . | . | . | .
Cc1cccc(/C(N)=N/OC(=O)c2cccs2)c1 | - | - | 1.8 | 7.9 | - | 15 | - | 5.7 | 17 | -
Oc1ccc(N=Nc2ccc3ccccc3c2)cc1 | - | - | - | 7.1 | - | 16 | - | - | 20 | -
COc1ccc(Nc2cc(C(=O)NCc3ccco3)c3ccccc3n2)c(OC)c1 | - | - | - | - | - | - | . | . | . | .
Cc1cc(NC2C3CC4CC(C3)CC2C4)n2nnnc2n1 (stereo not given) | - | - | - | - | - | - | . | . | . | .
CC(C)OCCCNC(=O)C1CCC(CNS(=O)(=O)c2ccccc2)CC1 (stereo not given) | - | - | - | - | - | - | . | . | . | .
Clc1ccccc1-c1ncc(-c2ccccc2)o1 | - | - | 1.4 | 9.7 | 5.2 | 14 | - | 7.8 | 21 | -
O=C(Nc1ccc(Cl)c([N+](=O)[O-])c1)C(Sc1ccccc1)c1ccccc1 (stereo not given) | - | - | - | - | - | - | . | . | . | .
O=C(Nc1cc(Cl)ccc1Oc1ccccc1)c1ccc(F)cc1 | - | - | - | - | - | - | . | . | . | .
O=[N+]([O-])c1ccccc1/C=C/c1ccc2ccccc2n1 | - | - | 2.1 | 18 | 7.1 | 16 | - | 12 | 20 | -
Cc1ccc(C(=O)NC(=S)Nc2c(C)ccc3nsnc23)cc1 | - | - | 1.6 | 7.6 | - | - | - | - | . | .
Nc1c(C(=O)N2CCOCC2)sc2nc3c(cc12)CCCC3 | - | - | - | 6.9 | - | 14 | - | 7.1 | - | -
COc1cccc(Nc2nc3ccc(C(=O)c4ccccc4)cc3n3cnnc23)c1 | - | - | - | - | - | - | . | . | . | .
Cc1cc2nc(-c3ccc(SCC(=O)Nc4ccc5c(c4)OCCO5)nc3)[nH]c2cc1C | - | - | - | 7.3 | - | 15 | - | - | 15 | -
Nc1ccccc1SCC(=O)N1CCc2ccccc21 | - | - | - | - | - | - | . | . | . | .
SMILES | SMARCA2 act | DAX1 inh-1 | ssDAF12 agonist | hcDAF-12 act | DAX1 inh-2 | hgDAF-12 ag | LXR ag | hcDAF12 conf | hgDAF12 conf | LXRb DAF12 ctr
CCCOc1ccc(-c2nc(OC)c3ccccc3n2)cc1 | - | 4.1 | 2.6 | 16 | - | 17 | - | - | - | -
Cc1ccc(NCC(=O)c2ccccc2)cc1Cl | - | - | - | 7.7 | - | - | - | - | . | .
Oc1ccc(F)cc1-c1cc(-c2ccc3c(c2)OCCO3)n[nH]1 | - | - | 1.3 | 8.1 | 4.4 | 15 | - | - | 20 | -
O=C(NCCc1ccccc1)c1ccccc1F | - | 3.8 | - | 6.7 | - | 15 | - | - | 14 | -
O=C(NC1CCCCCC1)c1cccc(N2CCCC2=O)c1 | - | - | - | 7.8 | - | 13 | - | 10 | 13 | -
CN(C)/C=C(\C#N)C(=O)Nc1ccc(O)cc1F | - | - | - | - | - | - | . | . | . | .
CN(C)S(=O)(=O)c1cccc(C(=O)Nc2ccc3c(c2)CCC3)c1 | - | - | - | 6.9 | - | 22 | - | 7.4 | 19 | -
Cc1ccc(/C(N)=N/OC(=O)c2ccco2)cc1 | - | 4.2 | 1.2 | 7.8 | - | 14 | - | - | 19 | -
O=S(=O)(N/N=C/c1ccc(N2CCOCC2)cc1)c1ccc(Br)cc1 | - | - | - | - | - | - | . | . | . | .
O=C(Nc1ccc(S(=O)(=O)N2CCCCCC2)cc1)C1CCCO1 (stereo not given) | - | - | - | - | - | - | . | . | . | .
O=C(Nc1ccccc1)C(=O)c1c[nH]c2ccccc12 | - | - | 4.4 | 15 | - | 15 | - | 17 | 25 | -
C/C(=N\Nc1nncc2ccccc12)c1ccc(O)cc1 | - | - | - | 7.0 | - | 16 | - | - | - | -
O=C(COC(=O)Cc1ccccc1[N+](=O)[O-])NCc1ccc(F)cc1 | - | - | - | - | - | - | . | . | . | .
CCOP(=O)(OCC)c1ccc2c(c1)C(=O)c1ccccc1-2 | . | . | - | - | . | - | . | . | . | .
COc1ccccc1N1CCN(c2ccc(-c3ccccc3)nn2)CC1 | - | - | 1.3 | 7.1 | - | 18 | - | - | - | -
C/C(N)=C(/C#N)C(=O)CSc1nnc(Nc2ccccc2C)s1 | - | - | - | - | - | - | . | . | . | .
O=C(Nc1ccc2c(c1)OCO2)Nc1cnccn1 | - | - | - | - | - | - | . | . | . | .
O=C(CNc1ccc2ccccc2c1)N/N=C/c1ccncc1 | - | - | - | 8.0 | - | - | - | - | . | .
COc1cccc(C(=O)Nc2ccc(F)cc2F)c1 | - | - | - | - | - | - | . | . | . | .
O=C(O)CC(=O)Nc1cc(Cl)ccc1O | - | - | - | - | - | - | . | . | . | .
Cn1ccsc1=NC(=O)c1ccc(S(C)(=O)=O)cc1 | - | - | - | - | - | - | . | . | . | .
Cc1[nH]nc(N)c1N=Nc1ccc(Br)cc1 | - | - | - | - | . | - | . | . | . | .
